Structures are written as SMILES. Where “and” joins values, the source holds several entries; their conditions need not be identical. Equal entries are not always repeated. Results filed as inconclusive are left out. A structure can be active in one record and inactive in another. Calls of active or inactive are those of the source. The call rests on the fitted dose curve; in most records, active means well fitted curve in the direction sought with a large enough effect; inconclusive means small, poorly fitted or top-dose-only effect, or another doubt; inactive means no such curve, though single readings can be large; an effect the other way counts as inactive or inconclusive. Peptide text beside a SMILES is read from it.

The target of experiment [1] is Glutathione peroxidase 1 (Homo sapiens) (UniProt P07203). Nature of the experiment: Primary qHTS Assay for Inhibitors of Recombinant Selenoprotein Glutathione Peroxidase 1 (GPX1) (AID 1845191). Further: nearly all actives have a fitted effect of over 65% in size. Further: potency means the concentration at half of the fitted maximal effect. The procedure, abridged: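 10 nM GPX1 + cpd, 30 min RT; start w/ 1 mM GSH, 0.5 mM cumene hydroperoxide, 0.5 mM NADPH, 100 nM GR, 0.01% BSA; buffer 50 mM Tris-HCl pH 7.5, 2 mM EDTA, 150 mM NaCl; Fl 340/450, 0 & 15 min.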
Chain of Glutathione peroxidase 1 (Homo sapiens) (P07203 whole entry, looked up): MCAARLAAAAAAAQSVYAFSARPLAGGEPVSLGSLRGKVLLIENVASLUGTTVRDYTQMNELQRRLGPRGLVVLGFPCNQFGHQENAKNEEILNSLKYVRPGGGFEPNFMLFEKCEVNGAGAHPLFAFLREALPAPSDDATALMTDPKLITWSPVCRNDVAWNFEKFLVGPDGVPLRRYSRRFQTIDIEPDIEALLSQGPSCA

Experiment [2] deals with Phospholipid hydroperoxide glutathione peroxidase GPX4 (Homo sapiens) (UniProt P36969). Kind of experiment: Primary qHTS Assay for Inhibitors of Recombinant Selenoprotein Glutathione Peroxidase 4 (GPX4) (AID 1845192). Further: nearly all actives have a fitted effect of over 65% in size. Further: potency means the concentration at half of the fitted maximal effect. The procedure, abridged:
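NADPH consumption, followed by fluorescence at 340/450 nm between 0 and 15 min, reports GPX4 activity via coupled glutathione reductase (100 nM). Enzyme 200 nM was pre-exposed to compound 30 min; 0.5 mM cumene hydroperoxide and 1 mM GSH served as substrates.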

Experiment [3] in a line: Primary fluorescence-based thiol-reactive (MSTI) qHTS assay for identification of artifact compounds. (AID 1845221). Further: series mostly up to about 54 µM; nearly all actives have a fitted effect of over 65% in size. The gist of the method: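 Compounds were incubated 1 h at room temperature in the dark with the MSTI probe (4 uM) in PBS pH 7.4, 2% DMSO. Signals were normalized between Acetyl-MSTI and MSTI.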
Background: In qHTS, concentration-response curves come from the screen itself.

The test system of experiment [4] is Nanoluciferase (engineered Oplophorus gracilirostris luciferase). Kind of experiment: Primary Nanoluciferase (NLuc) qHTS assay for identification of artifact compounds. (AID 1845222). Further: series mostly up to about 54 µM. The gist of the method: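 Luminescence from secreted NLuc (filtered, 1:55-diluted S16 cell medium) read 5 min after Nano-Glo substrate; compounds preincubated 15 min, RT. Hill fits of inhibition normalized to DMSO and no-enzyme.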

The nature of experiment [5]: Primary redox qHTS assay for identification of artifact compounds. (AID 1845223). The procedure, abridged: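 Amplex Red (25 uM) and HRP (250 mU/mL) in HBSS, with compounds for 15 min, then 250 uM DTT for 30 min, room temperature, dark. Fluorescence 525/598 nm read; normalized to DMSO and 10 uM DA3003; Hill fit.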
Experiment [6] in a line: Quantitative High-Throughput drug screen in 47 multiple myeloma cell lines against the NCATS MIPE library collection: FR4_PLB cell viability assay (AID 1918924; further: nearly all actives have a fitted effect of over 35% in size; further: potency means the concentration at half of the fitted maximal effect). The gist of the method: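 Primary qHTS used for cherry-picking: cells at 500/well, library compounds for 48 h (37C, 5% CO2), luminescent ATP assay.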
Experiment [7] in a line: Quantitative High-Throughput drug screen in 47 multiple myeloma cell lines against the NCATS MIPE library collection: EJM_DSMZ cell viability assay (AID 1918926; further: nearly all actives have a fitted effect of over 30% in size; further: potency means the concentration at half of the fitted maximal effect). The procedure, abridged:
(§1)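 Viability readout: CellTiter-Glo luminescence following 5 min room-temperature incubation with reagent. Prior exposure: 48 h, 37C, humidified 5% CO2, 500 cells per well.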

Experiment [8] can be described thus: Quantitative High-Throughput drug screen in 47 multiple myeloma cell lines against the NCATS MIPE library collection: AMO1_DSMZ cell viability assay (AID 1918927; further: nearly all actives have a fitted effect of over 30% in size; further: potency means the concentration at half of the fitted maximal effect). The gist of the method: as §1
The nature of experiment [9]: Quantitative High-Throughput drug screen in 47 multiple myeloma cell lines against the NCATS MIPE library collection: ARP1_JJKsccF8 cell viability assay (AID 1918928; further: nearly all actives have a fitted effect of over 40% in size; further: potency means the concentration at half of the fitted maximal effect). The gist of the method: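 Myeloma cells, 500 per well, were exposed to MIPE 4.0 drugs by pin transfer for 48 h at 37 °C, 5% CO2. Viability was read as ATP luminescence with CellTiter-Glo, normalised to DMSO-only (100%) and medium-only (0%) wells.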

Experiment [10] can be described thus: Quantitative High-Throughput drug screen in 47 multiple myeloma cell lines against the NCATS MIPE library collection: Delta47_JCRB cell viability assay (AID 1918925; further: nearly all actives have a fitted effect of over 45% in size; further: potency means the concentration at half of the fitted maximal effect). The procedure, abridged: as §1
The nature of experiment [11]: Quantitative High-Throughput drug screen in 47 multiple myeloma cell lines against the NCATS MIPE library collection: ARD_JJKsccE7 cell viability assay (AID 1918929; further: potency means the concentration at half of the fitted maximal effect). The gist of the method:
as §1

Chain of Phospholipid hydroperoxide glutathione peroxidase GPX4 (Homo sapiens) (P36969 whole entry, looked up): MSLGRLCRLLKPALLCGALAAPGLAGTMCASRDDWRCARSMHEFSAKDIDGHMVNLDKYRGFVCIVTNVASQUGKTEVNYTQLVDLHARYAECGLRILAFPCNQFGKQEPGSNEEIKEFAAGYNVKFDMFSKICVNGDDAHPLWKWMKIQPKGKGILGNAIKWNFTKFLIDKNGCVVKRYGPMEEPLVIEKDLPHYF

For `O=C(OC1C[C@H]2CC[C@@H](C1)[N+]21CCCC1)C(O)(c1ccccc1)c1ccccc1` (some centres not stated), the Potency result in experiment [1], in experiment [2], in experiment [3], in [6], in experiment [7] and in [8] was “inactive” each time. For the same compound, the Potency result in experiment [9] was “inactive”. Besides, the outcome in experiment [4] and in [5] was inactive.
With `CN(C)[C@@H](CCOc1cccc2ccccc12)c1ccccc1`, the Potency result in experiment [1] and in experiment [2] was “inactive” each time. The Potency was 18.7 µM (active) in experiment [6], 18.7 µM (active) in experiment [10] and 26.4 µM (active) in experiment [9].
Consider `CC1Cc2ccccc2N1NC(=O)c1ccc(Cl)c(S(N)(=O)=O)c1` (configuration not stated), for which the Potency result in [1], in experiment [2], in experiment [6], in experiment [10], in experiment [7] and in experiment [9] was “inactive” in each case.
For the compound `COC(=O)[C@H](Cc1ccccc1)NC(=O)[C@@H](N)CC(=O)O` (H-Asp-Phe-OMe), the Potency result in [1], in experiment [2], in experiment [6], in [10], in experiment [7] and in [8] was “inactive” in each case. Further, the Potency entry in experiment [9] and in experiment [11] was “inactive” throughout.
On to `CN(C)CCc1c[nH]c2ccc(Cn3cncn3)cc12`, for which the Potency entry in experiment [1], in experiment [2], in experiment [6], in experiment [10], in experiment [7] and in [9] was “inactive” in each case.
Turning to `C=C(c1ccc(C(=O)O)cc1)c1cc2c(cc1C)C(C)(C)CCC2(C)C`, the Potency entry in experiment [1], in experiment [7] and in [9] was “inactive” each time. The Potency in experiment [2] is 6.31 µM (active) and inactive and 8.06 µM (active). Moreover, the compound was classed as inactive in experiment [4] and in experiment [5].
With `CS(=O)(=O)OCCCCOS(C)(=O)=O`, the Potency result in experiment [1], in [2], in experiment [10], in experiment [8] and in experiment [11] was “inactive” each time. Also, in [6], the Potency was 4.18 µM (active).
With `COc1cc(OC)c(C(=O)CCCN2CCCC2)c(OC)c1`, the Potency entry in experiment [1], in experiment [2], in experiment [6], in experiment [10], in [7] and in [8] was “inactive” each time. Also, the Potency result in [9] and in [11] was “inactive” in each case.
Consider `O=C(O)c1cn(-c2ccc(F)cc2)c2cc(N3CCNCC3)c(F)cc2c1=O`, for which the Potency entry in experiment [1], in experiment [2], in experiment [6], in [10], in [7] and in experiment [8] was “inactive” in each case. For the same compound, the Potency result in experiment [11] is “inactive”.
For `O=C1CCc2ccc(OCCCCN3CCN(c4cccc(Cl)c4Cl)CC3)cc2N1`, the Potency entry in experiment [1], in experiment [2], in experiment [6], in [7] and in experiment [8] was “inactive” in each case. In addition, the Potency in experiment [10] and in experiment [9] was 23.5 µM (active) throughout.
Take `CC(S)C(=O)NCC(=O)O` (configuration not stated): the Potency entry in experiment [1], in experiment [2], in experiment [6], in [7], in experiment [8] and in [9] was “inactive” each time. Also, the Potency in experiment [11] is 2.64 µM (active).
As for `NS(=O)(=O)c1cc(C(=O)O)c(NCc2ccco2)cc1Cl`, the Potency result in [1], in [2], in experiment [6], in experiment [10], in experiment [7] and in experiment [9] was “inactive” each time.
As to `CC(C)[N+]1(C)[C@@H]2CC[C@H]1CC(OC(=O)C(CO)c1ccccc1)C2` (some centres not stated), the Potency result in experiment [1], in experiment [2], in experiment [6], in experiment [10], in experiment [7] and in experiment [9] was “inactive” throughout.
Consider `CC(C)c1ccc2oc3nc(N)c(C(=O)O)cc3c(=O)c2c1`, for which the Potency is 22.7 µM (active) and 16.3 µM (active) in experiment [1]; 12.8 µM (active) and 8.06 µM (active) in experiment [2]. Besides, the Potency entry in [6], in [7], in experiment [8] and in experiment [11] was “inactive” throughout.
In the case of `CCCCC(CC)COC(=O)C(C#N)=C(c1ccccc1)c1ccccc1` (configuration not stated), the Potency entry in [1], in [2], in experiment [6], in [7], in experiment [8] and in [9] was “inactive” each time.
Consider `O=C(O)CCNC(=O)c1ccc(N=Nc2ccc(O)c(C(=O)O)c2)cc1`, for which the Potency entry in experiment [1], in [2], in experiment [6], in experiment [10], in experiment [7] and in experiment [9] was “inactive” throughout. Moreover, the Potency result in experiment [11] is “inactive”.
With `CN(C)c1ccc2nc3ccc(=[N+](C)C)cc-3sc2c1`, the Potency entry in experiment [1] and in [2] was “inactive” in each case. For the same compound, the Potency is 1.87 µM (active) in [6]; 6.62 µM (active) in experiment [10]; 0.469 µM (active) in [7]; 8.33 µM (active) in experiment [8]; 1.66 µM (active) in experiment [9]; 13.2 µM (active) in experiment [11].
For `CCCCCCCCCCCCCCCCCCCCCCO`, the Potency entry in [1], in [2], in [6], in experiment [7], in experiment [8] and in [9] was “inactive” each time. The Potency result in experiment [11] is “inactive”.
For the compound `Nc1ccc(S(N)(=O)=O)cc1`, the Potency entry in experiment [1], in experiment [2], in [6], in [10], in [7] and in [8] was “inactive” each time. For the same compound, the Potency entry in experiment [9] and in experiment [11] was “inactive” each time.
`Cc1cccc(CN2CCN(C(c3ccccc3)c3ccc(Cl)cc3)CC2)c1` (configuration not stated): the Potency entry in experiment [1], in [2] and in [6] was “inactive” throughout. For the same compound, the Potency in experiment [10] was 8.33 µM (active); in [7], 18.7 µM (active); in experiment [11], 26.4 µM (active).
For the compound `CC[C@]1(O)C[C@H]2CN(CCc3c([nH]c4ccccc34)[C@@](C(=O)OC)(c3cc4c(cc3OC)N(C=O)[C@H]3[C@@](O)(C(=O)OC)[C@H](OC(C)=O)[C@]5(CC)C=CCN6CC[C@]43[C@@H]65)C2)C1`, the Potency entry in experiment [1], in experiment [2] and in experiment [6] was “inactive” in each case. The Potency in [10] is 0.0047 µM (active); in experiment [8], 0.372 µM (active); in experiment [9] it was 0.003 µM (active); in experiment [11] it was 0.0662 µM (active).

The values above are taken from PubChem BioAssay (NCATS).
